Screening data: PubChem BioAssay, several laboratories
MITF act: increases MITF-driven TRPM1 promoter luciferase signal; SK-MEL-5 TRPM1-promoter luciferase, 24 h; % of positive control, neutral wells = 0; activation, % at 12.5 µM; 300,000 tested, 0.75% active; AID 588334;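 active = mean activation of at least 80% with every replicate also reaching 80%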;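 note: 0% = neutral control wells and 100% = parthenolide positive control wells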
FXN GAA850 act: increases GAA850 frataxin promoter reporter activity | 360,000 tested, 0.56% active | HEK293 lucGAA850 FXN promoter luciferase reporter, 24 h; percent of 10 µM SAHA response | activation, % at 6 µM;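 active = activation above the average of all compounds screened plus 3 SD, cutoff fixed separately per campaign, cut at about 7.5% in these data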;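 note: 0% = DMSO wells and 100% = 10 µM SAHA wells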
C2C12 statin: suppressors of simvastatin-induced myotoxicity in C2C12 myotubes; rescue of ATP level, % at 7.49 µM; 330,000 tested, 0.78% active; ATP luminescence, 48 h; scaled: DMSO 0, geranylgeraniol control 100;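 active = mean ATP rescue above about 67%, or every replicate alone reaching that limit, limit read from the data, passing the limit was not always enough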;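 note: myotubes were challenged with 10 µM simvastatin during compound exposure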
Wnt act: activates Wnt/beta-catenin signaling in a reporter cell assay. AID 743398. activator, plate reader. activation, % at 9.35 µM. 300,000 tested, 1.2% active; in the data active = activation above about 30%, passing the limit was not always enough;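 note: 0% = neutral control wells and 100% = positive control wells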
esBAF inh: SWI/SNF esBAF complex inhibition | mouse ES cells, Bmi1-luciferase knock-in reporter, 24 h; 100% = twice the neutral-well signal | reporter increase, % at 12.5 µM | 350,000 tested, 2% active | AID 602393; in the data active = activation above about 40%;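 note: 0% = median of the plate's neutral control wells and 100% = double that signal; a rise in the Bmi1 reporter signal indicates esBAF inhibition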
GAA30 FXN cntr: counter-screen for GAA850 frataxin promoter activators: GAA30 promoter activation | activation, % at 6 µM | shares compounds with FXN GAA850 act | HEK293 lucGAA30 FXN promoter luciferase, 24 h; DMSO = 0%, 5 µM ipriflavone = 100% | 1,900 tested, 66% active;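 active = mean activation above the mean of solvent-only control wells plus 3 SD, cut at about 22% in these data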;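 note: counterscreen of GAA850 promoter hits where activity marks nonselective or luminescence artifacts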
GAA850 confirm: GAA850 FXN promoter activation confirmation | shares compounds with FXN GAA850 act | HEK293 lucGAA850 FXN promoter luciferase reporter, 24 h; 100% = activation by SAHA | activation, % at 6 µM | 1,900 tested, 86% active;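 active = mean activation above a set limit taken from the primary screen, cut at about 8% in these data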;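 note: 0% = DMSO wells and 100% = 10 µM SAHA wells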
The depositor's hits bear a star; ? = inconclusive; . = not tested or not shown. Shown are actives, neighbours in structure and some others; about 3.3% of the full set was active somewhere.

SMILES	MITF act	FXN GAA850 act	C2C12 statin	Wnt act	esBAF inh	GAA30 FXN cntr	GAA850 confirm
C[C@H]1CN([C@@H](C)CO)C(=O)c2cc(-c3ccncc3)cnc2O[C@@H]1CN(C)C(=O)C1CCC1	.	.	15.4	.	.	.	.
CC(C)(C)n1nc(-c2ccc(F)cc2)c2c(N)ncnc21	29.4	11.6*	-9.8	.	-8.4	53.7*	11.7*
COCC(=O)N(C)C[C@@H]1Oc2cc(-c3ccc(C#N)cc3)ccc2S(=O)(=O)N([C@@H](C)CO)C[C@H]1C	.	.	-7.7	.	3.5	.	.
COc1cc(OC)c(OC)cc1C=Cc1ccc2ccccc2n1	.	8.9*	.	5.9	.	66.9*	29.7*
C[C@H](CO)N1C[C@H](C)[C@H](CN(C)C(=O)NC2CCCCC2)Oc2ccc(NC(=O)Cc3ccccc3)cc2CC1=O	.	.	11.7	.	3.5	.	.
CCC12C(=O)C(CC)(C(c3ccccc3)=C1c1ccccc1)[C@@H]1C(=O)N(c3ccccc3)C(=O)C12 (stereo not given in full)	-2.2	11.5*	.	-3.0	.	19.7	11.4*
CC1CC(=O)Nc2ccccc2N1C(=O)Nc1ccc(F)cc1F (stereo not given)	-1.5	1.3	6.0	-1.3	1.6	.	.
COc1cc2c(cc1OC)-c1cc(N3CCCCCC3)nc(=O)n1CC2	17.3	12.7*	-29.0	.	1.5	30.9*	16.4*
Cc1ccc([N+](=O)[O-])cc1-c1ccc(/C=C(\C#N)c2[nH]nc(N)c2C#N)o1	43.0	8.7*	-219.1	?	83.3*	47.9*	20.4*
Cc1cc(O)ccc1N/C=C/c1onc(C)c1[N+](=O)[O-]	26.4	9.1*	.	60.1*	.	121.5*	39.4*
C[C@H](O)C#Cc1cnc2c(c1)C(=O)N([C@H](C)CO)C[C@H](C)[C@H](CN(C)C(=O)CC1CC1)O2	.	.	-0.2	.	-1.3	.	.
O=C(C[C@@H]1C=C[C@H](NC(=O)Nc2ccc(F)cc2)[C@H](CO)O1)NCc1cccc(F)c1	.	.	2.9	.	5.8	.	.
C[C@@H]1CN([C@H](C)CO)S(=O)(=O)c2ccc(C#Cc3ccccc3F)cc2O[C@H]1CN(C)C	.	.	-25.9	.	0.5	.	.
C/C(=N\Nc1nc2ccccc2[nH]1)c1ccc(C)o1	5.0	8.4*	.	.	.	120.7*	36.1*
COc1ccccc1/C=C/C=C1\Oc2c(ccc(O)c2CN(C)C)C1=O	-10.0	-0.7	25.5	4.1	14.5	.	.
O=C(CN1CCN(Cc2ccccc2F)C1=O)NCc1cccnc1	-13.9	12.9*	7.7	-1.0	-7.6	15.7	5.1
CC(C)CCOP(=O)(c1ccc(N(C)C)cc1)C(O)c1ccccc1 (stereo not given)	4.9	8.2*	.	14.3	.	6.9	5.5
COc1ccc(OC)c(/C=C/C(=O)N2C(=O)c3cccc(N)c3C2=O)c1	-53.2	9.2*	.	-0.1	.	-2.5	8.9*
CC(C)(C)n1nc(-c2ccc(Cl)cc2)c2c(N)ncnc21	11.0	11.3*	.	.	.	64.2*	5.7
O=C(COc1ccccc1)Nc1ccccc1C(=O)NCc1ccco1	.	8.4*	.	1.3	.	40.9*	16.0*
COc1ccc([N+](=O)[O-])cc1Nc1c2ccccc2nc2ccccc12	.	9.3*	-63.6	-4.0	-3.6	2.9	21.1*
CCN1C(=O)/C(=C/c2cc(C)n(C)c2C)SC1=Nc1ccc(OC)cc1	-7.3	9.9*	8.3	.	9.3	19.2	14.4*
CS(=O)(=O)c1ccc(C(=O)OCC(=O)N2CCOCC2)cc1[N+](=O)[O-]	.	9.7*	9.6	-7.0	5.3	82.8*	38.6*
O=C(Nc1nnc(C2CCCCC2)s1)c1cccs1	.	7.8*	-1.9	58.0*	50.8*	94.7*	27.0*
CC(=O)N(c1cccc(C)c1)C1SC(=O)N(c2ccccc2)C1=O (stereo not given)	-7.9	-0.5	.	-1.1	-0.9	.	.
SMILES	MITF act	FXN GAA850 act	C2C12 statin	Wnt act	esBAF inh	GAA30 FXN cntr	GAA850 confirm
O=S(=O)(N[C@@H]1CC[C@@H](CCn2cc(-c3ccccn3)nn2)O[C@@H]1CO)c1cccc(F)c1	.	.	4.3	.	-8.5	.	.
COCCNC(=O)c1cc(-c2cccs2)on1	9.2	15.1*	-45.1	?	25.9	145.3*	69.9*
CCOC(=O)c1nc2ccccc2c(=O)[nH]1	29.7	8.1*	.	18.2	.	69.3*	22.6*
Cc1ccc(N2C(=O)N3[C@H](c4ccc(Cl)cc4)[C@@H]4C(=O)N(C5CCCCC5)C(=O)[C@@H]4[C@]3(Cc3ccccc3)C2=O)cc1	7.4	12.0*	18.0	-4.6	7.5	43.3*	17.1*
COc1cc2c(cc1OC)-c1cc(OCc3cccnc3)nc(=O)n1CC2	5.2	8.8*	-5.4	0.9	0.7	13.8	12.9*
Cc1ccc(NN2C(=O)C=C(c3ccccc3)C2=O)cc1	.	10.0*	.	-6.3	.	32.2*	28.3*
O=C(Cc1ccncc1)NCC[C@H]1CC[C@H](NC(=O)Nc2ccc(Cl)cc2)[C@@H](CO)O1	.	.	0.9	.	-1.0	.	.
CCNC(=O)CC(=O)Nc1ccccc1C(=O)O	-10.0	0.1	6.1	.	-2.3	.	.
O=S(=O)(N[C@H]1CC[C@H](CCn2cc(C3(O)CCCC3)nn2)O[C@H]1CO)c1ccc(F)cc1	.	.	4.1	.	9.5	.	.
Fc1ccc(-c2ccc3nccn3c2)cc1Cl	.	-1.5	13.6	-0.5	9.4	.	.
COc1cc2c(cc1OC)-c1cc(Nc3ccccc3Br)nc(=O)n1CC2	-7.2	9.2*	18.2	3.1	5.9	17.8	15.6*
CC1Oc2ccccc2C=C1/C=N/Nc1ccc(C(=O)O)cc1 (stereo not given)	34.0	10.2*	.	-4.5	.	97.4*	38.4*
